Source: the supplement of paper PMC3334620
Over roughly 33,000 sequences, “E-score (-0.5 to 0.5)” has its median near -0.012; the highest 2% begin near 0.27. The sample as a whole holds a higher share of the highest values than the screen did.

These sequences were tested against T1, Vhr1 (UniProt P40522) (assay: PBM E-score (8-mer binding enrichment) (E-score (-0.5 to 0.5)); higher = stronger / more preferred TF binding). Conditions: protein concentration: 200 nM; construct: GST-full length.
T1 sequence: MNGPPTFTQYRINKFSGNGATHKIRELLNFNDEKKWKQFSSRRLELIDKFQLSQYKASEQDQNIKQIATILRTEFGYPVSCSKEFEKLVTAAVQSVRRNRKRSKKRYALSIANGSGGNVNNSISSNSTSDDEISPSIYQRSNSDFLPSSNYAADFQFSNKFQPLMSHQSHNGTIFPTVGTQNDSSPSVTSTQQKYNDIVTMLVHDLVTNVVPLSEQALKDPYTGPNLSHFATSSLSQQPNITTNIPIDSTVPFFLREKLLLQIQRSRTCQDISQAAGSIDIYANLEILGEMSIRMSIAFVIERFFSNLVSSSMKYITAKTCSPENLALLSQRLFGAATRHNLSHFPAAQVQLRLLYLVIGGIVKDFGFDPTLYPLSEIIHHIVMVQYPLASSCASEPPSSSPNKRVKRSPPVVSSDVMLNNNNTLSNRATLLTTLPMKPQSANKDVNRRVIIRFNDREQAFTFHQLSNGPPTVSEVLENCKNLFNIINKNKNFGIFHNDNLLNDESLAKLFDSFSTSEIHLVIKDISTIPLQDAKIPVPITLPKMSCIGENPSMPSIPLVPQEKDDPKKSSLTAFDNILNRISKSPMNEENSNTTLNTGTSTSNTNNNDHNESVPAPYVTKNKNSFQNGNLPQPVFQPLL
Description: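 Universal 'all 10-mer' protein binding microarrays (Agilent AMADID 015681) probed with GST-tagged S. cerevisiae TFs (full-length or DBD) made by in vitro transcription/translation (PURExpress), about 100-200 nM. Bound TF was detected with fluorescent anti-GST. Each ungapped 8-mer (which stands for itself and its reverse complement) is scored by the PBM enrichment score (E-score), a modified Wilcoxon-Mann-Whitney statistic from -0.5 to +0.5, computed with the Universal PBM Analysis Suite. Scale: above 0.35 generally sequence-specific binding.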

Sequence | PBM E-score
ACAGCTCC | 0.0267
AATGAATC | 0.23
CAAGGGCC | -0.201
ATCCAAGC | 0.0358
CGAGACTA | 0.202
AAAGCCAT | -0.0236
AGTCAGAG | 0.386
AATCGATG | 0.107
CCGATTTC | -0.129
AGCTCTAA | -0.127
AACCCTGA | 0.286
ATAATACC | 0.212
AATCATGT | 0.389
GACTTGAA | -0.152
CGGTCATC | 0.124
GAGTCTCA | 0.256
CATGGTTC | 0.364
ATGTGGTG | 0.227
CAACCCGC | 0.272
CTAAAACA | -0.0504
AACTCACA | 0.202
ACTCACTC | 0.254
CAAATCAA | 0.0775
GCTGAGCC | 0.28
AATGAGCC | -0.00477

Sequence | PBM E-score
ACGCGATG | 0.148
CTCAGTGA | 0.111
CGTCATAG | -0.155
ACTCCCTA | 0.063
AACCGCCC | 0.0139
CCATATCA | 0.0898
CAACAACG | 0.087
ACACTTCG | 0.0579
CTCGTGAC | 0.273
CATATCAA | 0.278
ACTCGCCG | 0.306
CCGCCCCA | 0.349
ATTCACCC | 0.135
GAAGATCA | -0.185
CAGTCACA | 0.348
AAACCTAA | -0.0619
CGACCCCC | -0.261
TCATATGA | 0.381
CTACTTAA | -0.204
ATAGACGG | 0.00408
CTCATGAG | 0.0895
CTATGATC | 0.112
CCTCAGTA | -0.106
GCAAACTA | 0.0776
GGTGCTAA | -0.166

Sequence | PBM E-score
CCCGCGGG | 0.102
CTACGCCC | 0.0207
AATAGTCA | 0.344
AATCACAT | 0.17
CGGCAGCC | 0.282
TATATTCA | 0.0779
AGATCTTA | -0.0915
GCCGCCCC | 0.0606
ATGTAGTA | 0.0473
GATTGACA | 0.0916
CCACACAC | 0.143
AGAGGCTG | -0.116
CGGAATCC | 0.0628
ACGATGCT | 0.0556
AGAACCAA | -0.0911
GAACTATA | 0.222
AAGTACTC | 0.0478
ATGTCTCG | 0.135
CAACAATG | 0.168
ATTCAGTG | 0.0826
GCTGACTA | 0.324
AGTCATTA | 0.368
GTAGTCAC | 0.441
CCAGGGAG | 0.09
ATCTCAGA | 0.00554

Sequence | PBM E-score
AGGCAGCC | -0.0232
TAGGAGCA | -0.0685
AGGACGCG | -0.226
CGTCCTAG | -0.181
ATAGTCAA | 0.165
GCGAATCA | 0.345
TAGTCTGA | 0.218
CCAGGACA | -0.0732
GGGACTAA | -0.209
GCGAGTCA | 0.455
CGTCACAC | -0.021
GGCCAAAC | -0.155
ATGATTGC | 0.345
TCCAGAAA | -0.0568
ACGCTCCC | -0.108
CCCGACTA | 0.206
GGGGCCCA | -0.0152
GATGATCC | 0.0747
AGCCATTC | -0.00524
CATCCTCG | 0.124
ATTTTATC | -0.13
CCCCCTAC | -0.185
CACACAGG | 0.272
CGGCAGTA | -0.109
ATAAGGGA | -0.137

Sequence | PBM E-score
GGACTATA | 0.0737
ATGGGTCA | 0.263
AGATGACT | 0.435
GGAGAAAA | -0.292
AATTGTGG | 0.00128
ACTCATCG | 0.304
TCTTAACA | -0.0919
GCAATCGA | -0.0515
CACACAAA | 0.124
AAGAAAGT | -0.0406
CGTGATTC | 0.326
CAAGTGAC | -0.00136
ACTCATGG | 0.317
AAGGCAGC | -0.132
AGTCAACT | 0.144
ACTATGTG | 0.292
ATGTCATA | 0.106
GATTCACA | 0.326
AGTGTTGG | 0.107
CGGAGATC | -0.0653
CAAATCAG | -0.0128
AGATTCCA | 0.00955
ATCATGAG | 0.235
ATATATAT | 0.324
GACTCCAA | 0.237

Sequence | PBM E-score
CATGGTTA | 0.215
GCTCATAA | 0.0821
CACTCGCC | 0.147
CGCACGCC | 0.167
GCTAGTCC | -0.158
CGTTGCGA | 0.0286
CACGCAGG | -0.0242
CATGCTGA | 0.275
GGAGATCC | -0.0359
CCTCATAC | -0.119
ACCATGGG | 0.108
GGGAGTAA | 0.0449
AGACTCGC | 0.136
CTAGGTTC | -0.0959
AACAGGAT | -0.0425
GCCCACAC | 0.069
ACGGGAGG | -0.13
AGACTCAA | 0.214
CTACTCCA | -0.0498
ACCTTGCG | -0.0156
AGTGAGTA | 0.192
GAGTCAAA | 0.312
CCGTCACC | -0.114
CACATGAA | 0.0563
ATCATGCG | 0.283

Sequence | PBM E-score
ACTCAGCG | 0.133
AGGGTTGC | -0.068
AATATATT | 0.284
CGTCTCCA | 0.149
ACCTTCTG | 0.167
ACCGATTC | -0.0343
ACTCATAT | 0.229
AATCACTC | 0.115
ATCATGCC | 0.0697
CCGTGGCG | 0.189
CCTAGTCG | 0.0391
ACGACTCG | 0.327
CACGGTGA | 0.106
AGACATGG | 0.192
ATGGAGTG | -0.0367
ACACGGAG | -0.0139
ATGATTCC | 0.445
CTAAGGAC | -0.0588
GGCGAAGA | -0.152
GGTGCAAC | -0.183
CATGAGTA | 0.225
GGTGCACA | 0.0381
GAAGAATC | -0.1
CGACTCAA | 0.386
AATAGTCG | 0.148

Sequence | PBM E-score
CCACCTCG | -0.085
CTTTAGAA | -0.238
CACAGACA | 0.0563
CCTAAGCA | -0.108
CACATGAG | 0.065
CAGAGTCA | 0.344
GCGGGTGA | 0.293
ACAGTACT | 0.0536
CTGTGTGC | 0.177
CCTAGTCA | 0.309
ACCCACCG | 0.256
CCGGCTCA | 0.0508
ACTCGCGA | 0.227
TATGGGCA | 0.131
AGCTAAAG | -0.21
ATCATTAG | 0.148
CCTCCCAA | -0.246
AGGGAGTG | 0.042
CACTCACC | 0.206
AATCATCA | 0.374
CAGATTCA | -0.232
ATTCTGGG | -0.107
CGTTAGTC | 0.132
GCTACTCC | -0.145
AGTCAGGG | 0.356

Sequence | PBM E-score
AGTCAGTC | 0.214
GACTCACC | 0.469
AGGACTCG | 0.167
GAGTTGGC | 0.161
CTGAGTTC | 0.0461
ATTGTTCC | 0.127
ATTCATGC | 0.21
TCACCCCA | 0.305
ACGACTAG | 0.162
CACCCTCC | 0.276
CGATTTAG | -0.0352
CTGACTCC | 0.47
CGGCTAAC | -0.0152
AGTTAGTC | 0.291
GTCAATCA | 0.221
GGAAGAAC | 0.0668
CCGCCAAC | 0.163
ACGACTCT | 0.261
AGGAATCG | 0.0478
